Compounds without any hit were thinned out: in the full panel of roughly 83,000, 20% have a hit.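 96-well plates, one dose, 48 hours. Percent growth reported; active if below 10.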 Activity calls are given as the source filed them.
Each compound was assayed on A549/ATCC NSCLC (assay: NCI-60 one-dose screen, 48 h (100 = growth as untreated, 0 = no growth, -100 = all killed)). Conditions: 10 µM unless noted.

Compound | growth
C=C(CC(=O)OC)C(C)=O | 114% (inactive)
O=C1/C(=C\c2cn(CC(O)CN3CCCCC3)c3ccccc23)c2ccccc2N1c1c(Cl)cccc1Cl (stereo not drawn) | -90.4% (active)
CC/C=C(\C)C(CCC)(CN=O)C(=O)OCC (stereo not drawn) | 85.8% (inactive)
CN(C)C(=S)Sc1ccc([N+](=O)[O-])cc1[N+](=O)[O-] | 43.6% (inactive)

Each compound was assayed on 786-0 renal in the same assay as above. Conditions: 10 µM unless noted.

Compound | growth
CC(C)C1=NOC(=O)C1=Cc1cn(-c2ccccc2)nc1-c1ccccc1 | 72.9% (inactive)
CCN(CC)CCCNCc1cc(-c2ccccc2)nc2ccccc12 | 76.1% (inactive)
CCOC(=O)CCC[P+](c1ccccc1)(c1ccccc1)c1ccccc1 | 101% (inactive)
Cc1cccc(C[C@H](NC(=O)Nc2ccc(Cl)cc2F)C(=O)N[C@@H]2C(=O)N3C[C@H](O)C[C@H]3C(=O)N3CCN(C)C[C@H]3C(=O)N[C@@H](C)C(=O)N3C[C@H](C)C[C@H]3C(=O)O[C@H]2C)c1 | 66.6% (inactive)
COc1cc(C)cc2oc3oc(=O)c(C(=O)c4cc5cc(Br)ccc5o4)cc3c(=O)c12 | 110% (inactive)
COc1ccc(CC(C#N)c2ccc(Cl)cc2)cc1 (stereo not drawn) | 87% (inactive)
Clc1ccc(/C=N/Nc2nc3ccccc3s2)c(Cl)c1 | 90.7% (inactive)
Nc1nc(SCc2cccc([N+](=O)[O-])c2)c2[nH]cnc2n1 | 98.1% (inactive)
COC(=O)[C@]12CCC(C)(C)C[C@H]1C1=CC[C@@H]3[C@@]4(C)C/C(=C/c5cccnc5)C(=O)C(C)(C)[C@@H]4CC[C@@]3(C)[C@]1(C)CC2 | -29.1% [100 µM] (active)
